Laboratory results: the supplement of paper PMC13380429

Tested on: Vero E6 infected with SARS-CoV-2
Experiment: inhibition of SARS-CoV-2 cytopathic effect; higher = more antiviral protection, active = above 15
Conditions: 48 h

Measured: inhibition of SARS-CoV-2 cytopathic effect

CC(C)NCC(O)COc1cccc2[nH]ccc12 (stereo not given) [pindolol]
inactive: 1 nM -3.04% | 8.33 nM 0.875% | 100 nM 0.95% | 833.33 nM -0.725% | 10000 nM -1.61%

NC(=O)CN1Cc2ccccc2OC1=O [caroxazone]
inactive: 1 nM 1.09% | 8.33 nM -3.02% | 100 nM -3.19% | 833.33 nM -4.05% | 10000 nM -0.94%

CC(C)(C)NCC(O)COc1cccc2[nH]c(C#N)cc12 (stereo not given) [cyanopindolol]
inactive: 1 nM 1.56% | 8.33 nM 1.94% | 100 nM 0.47% | 833.33 nM -2.7% | 10000 nM -1.96%

COc1cc(C(=O)NCc2ccc(OCCN(C)C)cc2)cc(OC)c1OC [trimethobenzamide]
inactive: 1 nM -2.2% | 8.33 nM -1.41% | 100 nM 2.21% | 833.33 nM -1.81% | 10000 nM -0.65%

Cn1c(=O)cnn(CCCCN2CCN(c3ncccn3)CC2)c1=O
inactive: 1 nM 0.44% | 8.33 nM -0.24% | 100 nM 1.14% | 833.33 nM -0.77% | 10000 nM 1.05%

O=S(=O)(Cc1ccccc1)Nc1ccc(-c2ccc3c(cnn3-c3ccc(F)cc3)c2)c(C(F)(F)F)c1
inactive: 1 nM 0.84% | 8.33 nM 1.44% | 100 nM -0.94% | 833.33 nM 2.01% | 10000 nM -3.81%

CO/N=C(\C(=O)N[C@@H]1C(=O)N2C(C(=O)OCOC(=O)C(C)(C)C)=C(/C=C\c3scnc3C)CS[C@H]12)c1csc(N)n1 [cefditoren-pivoxil]
inactive: 1 nM -0.67% | 8.33 nM -0.15% | 100 nM -2.07% | 833.33 nM -1.49% | 10000 nM -0.51%

CCNCCCNCCCCNCCCNCC
inactive: 1 nM -0.97% | 8.33 nM 1.01% | 100 nM 3.25% | 833.33 nM 3.4% | 10000 nM 11.4%

N=C(N)NC(=O)Cc1c(Cl)cccc1Cl [guanfacine]
inactive: 1 nM 3.14% | 8.33 nM 4.91% | 100 nM -3.11% | 833.33 nM 1.89% | 10000 nM -0.42%

CCCCC(=O)N(Cc1ccc(-c2ccccc2-c2nnn[nH]2)cc1)[C@H](C(=O)O)C(C)C [valsartan]
inactive: 1 nM 0.84% | 8.33 nM -1.89% | 100 nM 0.86% | 833.33 nM 0.99% | 10000 nM 0.91%

CC(OC(=O)OC1CCCCC1)OC(=O)C1=C(CSc2nnnn2CCN(C)C)CS[C@@H]2[C@H](NC(=O)Cc3csc(N)n3)C(=O)N12 (stereo not given in full) [cefotiam-cilexetil]
inactive: 1 nM -0.8% | 8.33 nM 0.27% | 100 nM 0.74% | 833.33 nM 0.5% | 10000 nM -0.94%

O=C1CCC(N2C(=O)c3ccccc3C2=O)C(=O)N1 (stereo not given) [thalidomide]
inactive: 1 nM 5.17% | 8.33 nM -1.38% | 100 nM -2.47% | 833.33 nM -1.68% | 10000 nM -4.45%

NNC(=O)CN1C(=O)CN=C(c2ccccc2)c2cc(Br)ccc21 [gidazepam]
inactive: 1 nM 0.8% | 8.33 nM 2.74% | 100 nM 1.83% | 833.33 nM 2.01% | 10000 nM 3.71%

N=C(N)NC(=O)c1cnn(-c2cccc3ncccc23)c1C1CC1 [zoniporide]
inactive: 1 nM -0.05% | 8.33 nM 3.39% | 100 nM 1.14% | 833.33 nM 3.55% | 10000 nM -1.51%

CCOC(=O)[C@H](Cc1ccc([N+](=O)[O-])cc1)NC(=O)c1ccccc1
inactive: 1 nM 0.55% | 8.33 nM 1.63% | 100 nM 2.6% | 833.33 nM -1.21% | 10000 nM 0.3%

CCC(=O)O[C@]1(C(=O)COC(C)=O)CC[C@H]2[C@@H]3C[C@H](C)C4=CC(=O)C=C[C@]4(C)[C@H]3[C@@H](O)C[C@@]21C [methylprednisolone-aceponate]
inactive: 1 nM 1.61% | 8.33 nM 1% | 100 nM 0.19% | 833.33 nM 3.54% | 10000 nM 2.69%

CC(=O)Oc1ccccc1C(=O)Oc1cccc(CO[N+](=O)[O-])c1
inactive: 1 nM -1.24% | 8.33 nM -0.2% | 100 nM -0.7% | 833.33 nM 0.32% | 10000 nM 3.31%

CCn1c(=O)c2c(nc(/C=C/c3ccc(OC)c(OC)c3)n2C)n(CC)c1=O [istradefylline]
inactive: 1 nM 1.05% | 8.33 nM -1.49% | 100 nM -0.91% | 833.33 nM -0.33% | 10000 nM 2.33%

NC(=O)C(c1ccccc1)(c1ccc(F)cc1)c1ccc(F)cc1 [senicapoc]
inactive: 1 nM -2.77% | 8.33 nM -1.48% | 100 nM -2.37% | 833.33 nM 0.14% | 10000 nM -0.54%

CN1CCC(=C2c3ccccc3Sc3ccccc32)CC1 [pimethixene]
inactive: 1 nM 1.38% | 8.33 nM 0.84% | 100 nM -0.63% | 833.33 nM -0.47% | 10000 nM -3.2%

CN(CCCN1c2ccccc2CCc2ccccc21)CC(=O)c1ccc(Cl)cc1 [lofepramine]
inactive: 1 nM 2.35% | 8.33 nM -0.58% | 100 nM 1.56% | 833.33 nM 2.86% | 10000 nM 0.69%

C=CCNc1ncnc2ccc(Br)cc12
inactive: 1 nM 2.47% | 8.33 nM 5.36% | 100 nM 4.33% | 833.33 nM 0.12% | 10000 nM 0.96%

CC1(C)[C@@H](O)CC[C@]2(C)[C@H]3C(=O)C=C4[C@@H]5C[C@@](C)(C(=O)O)CC[C@]5(C)CC[C@@]4(C)[C@]3(C)CC[C@@H]12 [enoxolone]
inactive: 1 nM -3.08% | 8.33 nM -3.58% | 100 nM -1.05% | 833.33 nM 2.65% | 10000 nM -0.55%

CCOC(=O)[C@H](CCc1ccccc1)N[C@H]1CS[C@H](c2cccs2)CN(CC(=O)O)C1=O [temocapril]
inactive: 1 nM -2.77% | 8.33 nM -0.7% | 100 nM 1.38% | 833.33 nM -0.25% | 10000 nM -3.19%

Oc1ccc(-c2c(-c3ccccc3)nn3c(C(F)(F)F)cc(C(F)(F)F)nc23)cc1
inactive: 1 nM 0.08% | 8.33 nM 0.21% | 100 nM -0.05% | 833.33 nM -1.7% | 10000 nM 11.9%

Nc1ccc(S(=O)(=O)Nc2nccs2)cc1 [sulfathiazole]
inactive: 1 nM 1.78% | 8.33 nM 2.25% | 100 nM 0.28% | 833.33 nM 1.1% | 10000 nM -0.08%

CC(C)(O)c1ccccc1CC[C@@H](SCC1(CC(=O)O)CC1)c1cccc(/C=C/c2ccc3ccc(Cl)cc3n2)c1 [montelukast]
inactive: 1 nM 0.18% | 8.33 nM 0.4% | 100 nM -0.23% | 833.33 nM -0.66% | 10000 nM -4.23%

N#Cc1ccc(C2CCCc3cncn32)cc1 (stereo not given) [fadrozole]
inactive: 1 nM 1.9% | 8.33 nM 0.56% | 100 nM -1.22% | 833.33 nM -4.4% | 10000 nM -0.19%

CNCCCOc1cc(F)c(-c2c(Cl)nc3ncnn3c2N[C@@H](C)C(F)(F)F)c(F)c1 [cevipabulin]
inactive: 1 nM 1.36% | 8.33 nM 1.13% | 100 nM 2.89% | 833.33 nM 6.1% | 10000 nM -0.76%

COC(=O)C1=C(C)NC(C)=C(C(=O)OCCSc2ccccc2)[C@@H]1C
inactive: 1 nM -2.31% | 8.33 nM -3.84% | 100 nM -2.77% | 833.33 nM -0.76% | 10000 nM 3.1%

N#Cc1c(N)nc(SCc2csc(-c3ccc(Cl)cc3)n2)c(C#N)c1-c1ccc(OCCO)cc1 [capadenoson]
inactive: 1 nM 0.18% | 8.33 nM -0.34% | 100 nM -1.11% | 833.33 nM -2.63% | 10000 nM -3.59%

Cc1ccc(NC2=NCCN2)c(Cl)c1 [tolonidine]
inactive: 1 nM 1.65% | 8.33 nM 0.34% | 100 nM 0.64% | 833.33 nM -0.01% | 10000 nM 0.42%

CC1(C)C(=O)N(c2ccc(C#N)c(C(F)(F)F)c2)C(=O)N1CCCCO
inactive: 1 nM 2.69% | 8.33 nM 0.32% | 100 nM 4.71% | 833.33 nM 0.45% | 10000 nM 1.21%

CC(C)[C@H](N)C(=O)OCCOCn1cnc2c(=O)nc(N)[nH]c21 [valaciclovir]
inactive: 1 nM 0.01% | 8.33 nM 0.27% | 100 nM 1.58% | 833.33 nM 0.1% | 10000 nM -2.93%

NCCc1cc(O)c(O)cc1O [oxidopamine]
inactive: 1 nM -2.92% | 8.33 nM 0.45% | 100 nM -2.01% | 833.33 nM -2.87% | 10000 nM -3.37%

C[C@@]1(c2cc(-c3cncnc3)c(F)cc2F)CCSC(N)=N1
inactive: 1 nM -0.91% | 8.33 nM -3.4% | 100 nM -0.51% | 833.33 nM -2% | 10000 nM -3.12%

CC[C@H](CC[C@@H](C)[C@H]1CC[C@H]2[C@@H]3CC=C4C[C@@H](O)CC[C@]4(C)[C@H]3CC[C@]12C)C(C)C [beta-Sitosterol]
inactive: 1 nM 0.66% | 8.33 nM 2.31% | 100 nM 1.23% | 833.33 nM -2.15% | 10000 nM -1.08%

CC(C)C[C@H](NC(=O)N1CCCCCC1)C(=O)N[C@H](Cc1cn(C)c2ccccc12)C(=O)N[C@H](Cc1ccccn1)C(=O)O
inactive: 1 nM -0.85% | 8.33 nM 2.47% | 100 nM 0.97% | 833.33 nM -2.82% | 10000 nM 2.44%

O=C(O)c1ccc(S(=O)(=O)N(Cc2ccc(OC(F)(F)F)cc2)c2ncc(C(F)(F)F)cc2Cl)cc1
inactive: 1 nM 1.52% | 8.33 nM -0.05% | 100 nM 1.73% | 833.33 nM 1.99% | 10000 nM 4.63%
